Results as given in PubChem BioAssay.
Where “and” joins values, the source holds several entries; their conditions need not be identical. Equal entries are not always repeated. Inconclusive results are not listed. Calls of active or inactive are those of the source.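 How the source made its calls, unless noted: active means compounds killing one labelled cell type while sparing the other, by normalised counts and ratio limits, not self-fluorescent; inactive means the rest.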

Experiments:
[1] = stimulators of insulin release from INS-1E, primary screen, cell-based, 5 mM glucose, NPC library (AID 1117329;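 active means compound raises insulin release from rat beta cells at 5 mM glucose, no numeric limit stated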); details: rat INS-1E insulin secretion, at 10 µM, stronger effect = higher value
[2] = growth inhibition of GSK3B-pretreated HCT116 cells – cell-based, CellTiter-Glo, 0.2 to 20 µM (AID 1117336;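 active means compounds lowering colon cancer cell viability after pretreatment blocking the GSK3B kinase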); details: HCT116 viability after GSK3B inhibitor, at 20 µM, stronger effect = higher value
[3] = inhibition of endothelial tube formation, primary screen, imaging, VEGF stimulated, CD31 staining, tube area, NPC library (AID 1117340;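 active means compound that reduces growth-factor-driven endothelial tube area in a mixed cell culture, no cutoff stated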); details: VEGF-stimulated ADSC/ECFC co-culture, at 10 µM, stronger effect = higher value
[4] = glucagon-like peptide 1 release enhancers, primary assay, NCI-H716 cell line, NPC library (AID 1117341;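 active means compound raises GLP1 secretion from the human gut endocrine cells, with no numeric limit stated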); details: NCI-H716 cells, at 10 µM, stronger effect = higher value
[5] = HCT116 colon cancer cell growth inhibition, primary screen, CellTiter-Glo luminescence, NPC library (AID 1117342;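 active means compounds that lower survival of HCT116 colon cancer cells in the luminescence readout, no numeric limit stated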); details: at 20 µM (top of the series)
[6] = CellTiter-Glo luminescent readout of SW480 viability loss, NPC library primary (AID 1117343;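 active means compounds that lower viability of the colon cancer cells in the luminescence readout, with no numeric limit stated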); details: CellTiter-Glo luminescence; at 20 µM (top of the series)
[7] = decreased DLD-1 cellular survival, CellTiter-Glo luminescent readout, NPC compound collection, primary HTS (AID 1117346;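 active means compounds that lower survival of DLD-1 colon cancer cells in the luminescence readout, no cutoff given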); details: DLD-1 viability, CellTiter-Glo luminescence; at 20 µM (top of the series)
[8] = molecular target: 6-phosphogluconate dehydrogenase, decarboxylating (Homo sapiens) (UniProt P52209); assay: 6PGD enzyme inhibitors, primary screen, biochemical, human, recombinant enzyme, NADPH absorbance (AID 1159550;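 active means at least 20% inhibition of 6-phosphogluconate dehydrogenase activity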); details: recombinant 6PGD, NADPH absorbance 341 nm; at 10 µM; stronger effect = higher value
[9] = differential killing of epithelial or mesenchymal cells, primary screen, imaging, PC-3E GFP, TEM4-18 mCherry, co-culture (AID 1345086); details: imaging cell counts, at 1 µM; for red/green cell ratio (normalised): actives lie on both sides, counts scaled to control wells, 1 = unselective;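 on all read-outs here: cells exposed to compound for 72 h before imaging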;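 on red/green cell ratio (normalised): normalised mesenchymal count divided by normalised epithelial count so high means epithelial killing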
[10] = growth inhibition of DIPG glioma cells, dose response, cell-based, SU-DIPG-XIII, MIPE4.0, CellTiter-Glo, qHTS (AID 1347061; cut-off not given, nearly all actives have AC50 up to about 37 µM;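 further: cells exposed to compound for 48 hours before readout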); details: SU-DIPG-XIII viability, CellTiter-Glo ATP luminescence
[11] = growth inhibition of DIPG glioma cells, dose response, cell-based, JHH-DIPG-1, MIPE4.0, CellTiter-Glo, qHTS (AID 1347062; cut-off not given, nearly all actives have AC50 up to about 27 µM;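 on AC50: cells exposed to compound for two days before readout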); details: JHH-DIPG-1 viability, CellTiter-Glo ATP luminescence
[12] = growth inhibition of DIPG glioma cells, dose response, cell-based, SU-DIPG-IV, MIPE4.0, CellTiter-Glo, qHTS (AID 1347063; cut-off not given, nearly all actives have AC50 up to about 30 µM;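 further: compound exposure lasted 48 hours before the viability readout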); details: SU-DIPG-IV viability, CellTiter-Glo ATP luminescence
[13] = growth inhibition of DIPG glioma cells, dose response, cell-based, SU-DIPG-XVII, MIPE5.0, CellTiter-Glo, qHTS (AID 1347060; cut-off not given, nearly all actives have AC50 up to about 26 µM;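 further: cells exposed to compound for 48 hours before viability readout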); details: SU-DIPG-XVII viability, CellTiter-Glo ATP luminescence
[14] = growth inhibition of DIPG glioma cells, dose response, cell-based, SU-DIPG-XIII, MIPE5.0, CellTiter-Glo, qHTS (AID 1347064; cut-off not given, nearly all actives have AC50 up to about 23 µM;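 on AC50: cells exposed to compound for 48 hours before the viability read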); details: SU-DIPG-XIII viability, CellTiter-Glo ATP luminescence
[15] = measured here: epithelial PC-3E GFP cell survival
[16] = measured here: mesenchymal TEM4-18 mCherry cell survival

6-phosphogluconate dehydrogenase, decarboxylating (Homo sapiens), sequence (P52209 whole entry, looked up): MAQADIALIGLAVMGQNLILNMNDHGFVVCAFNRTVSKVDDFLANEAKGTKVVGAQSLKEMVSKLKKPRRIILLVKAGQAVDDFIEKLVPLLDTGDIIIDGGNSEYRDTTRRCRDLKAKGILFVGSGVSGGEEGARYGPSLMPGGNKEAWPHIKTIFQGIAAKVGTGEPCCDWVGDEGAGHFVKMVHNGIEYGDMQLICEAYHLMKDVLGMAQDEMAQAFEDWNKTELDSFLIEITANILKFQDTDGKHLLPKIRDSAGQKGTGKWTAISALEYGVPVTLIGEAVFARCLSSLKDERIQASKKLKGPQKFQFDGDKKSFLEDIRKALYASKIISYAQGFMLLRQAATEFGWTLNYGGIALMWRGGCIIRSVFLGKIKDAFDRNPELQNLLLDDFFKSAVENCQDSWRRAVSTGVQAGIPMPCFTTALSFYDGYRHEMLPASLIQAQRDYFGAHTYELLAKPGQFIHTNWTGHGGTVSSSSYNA

COc1ccc2c(c1)c(CC(=O)OCC(=O)O)c(C)n2C(=O)c1ccc(Cl)cc1
1.18: normalised cell number [9, 15]
inactive: insulin secretion stimulation [1] 2.2% | viability decrease [2] 4.9% | tube area decrease [3] -5.2% | GLP1 secretion stimulation [4] -2.5% | inhibition of viability [5] 12.8% | viability decrease (inhibition) [6] 33.3% | viability decrease (inhibition) [7] 0.1% | inhibition [8] -4.54% | red/green cell ratio (normalised) [9] 0.77 | outcome [10] | outcome [11] | outcome [12]
0.91: normalised cell number [9, 16]

S=P(N1CC1)(N1CC1)N1CC1
active: AC50 [13] 20.9 µM
inactive: insulin secretion stimulation [1] 1.3% | viability decrease [2] 16.4% | tube area decrease [3] 35.1% | GLP1 secretion stimulation [4] -2.2% | inhibition of viability [5] 22.3% | viability decrease (inhibition) [6] 33.3% | viability decrease (inhibition) [7] 18.9% | inhibition [8] -6.76% | red/green cell ratio (normalised) [9] 0.99 | outcome [11] | outcome [14]
1.06: normalised cell number [9, 15] | normalised cell number [9, 16]

CCC1(C)CC(=O)NC1=O (centres undefined)
1.07: normalised cell number [9, 15]
inactive: insulin secretion stimulation [1] 0% | viability decrease [2] -17.5% | tube area decrease [3] -2.9% | GLP1 secretion stimulation [4] -2.3% | inhibition of viability [5] -5.57% | viability decrease (inhibition) [6] -27.9% | viability decrease (inhibition) [7] -7.1% | inhibition [8] -0.667% | red/green cell ratio (normalised) [9] 1.22 | outcome [10] | outcome [11] | outcome [12] | outcome [14]
1.31: normalised cell number [9, 16]

Clc1ccc(C(c2ccccc2Cl)C(Cl)Cl)cc1 (centres undefined)
1.08: normalised cell number [9, 16]
1.11: normalised cell number [9, 15]
inactive: insulin secretion stimulation [1] 1.4% | viability decrease [2] 46.6% | tube area decrease [3] 6.6% | GLP1 secretion stimulation [4] 15.5% | inhibition [8] 5.07% | red/green cell ratio (normalised) [9] 0.98
active: inhibition of viability [5] 88.6% | viability decrease (inhibition) [6] 84.4% | viability decrease (inhibition) [7] 99.5% | AC50 [12] 16.6 µM | AC50 [14] 18.6 µM

Cc1cccc(N(C)C(=S)Oc2ccc3ccccc3c2)c1
active: viability decrease [2] 50% | inhibition of viability [5] 58.6% | viability decrease (inhibition) [7] 56.8%
1.46: normalised cell number [9, 16]
inactive: insulin secretion stimulation [1] 0.4% | tube area decrease [3] -39% | GLP1 secretion stimulation [4] -2.7% | viability decrease (inhibition) [6] 35.1% | inhibition [8] 6.26% | red/green cell ratio (normalised) [9] 1.19 | outcome [11] | outcome [14]
1.22: normalised cell number [9, 15]

NCCCCCC(=O)O
inactive: insulin secretion stimulation [1] -1.3% | viability decrease [2] -23% | tube area decrease [3] 15.9% | GLP1 secretion stimulation [4] 1.1% | inhibition of viability [5] -10.8% | viability decrease (inhibition) [6] 9.9% | viability decrease (inhibition) [7] -9.4% | inhibition [8] 11.8% | red/green cell ratio (normalised) [9] 0.92 | outcome [10] | outcome [11] | outcome [12] | outcome [14]
1.31: normalised cell number [9, 15]
1.21: normalised cell number [9, 16]

Cn1c(=O)c2c(ncn2C)n(C)c1=O
1.17: normalised cell number [9, 15]
1.14: normalised cell number [9, 16]
inactive: insulin secretion stimulation [1] 4.3% | viability decrease [2] -1.7% | tube area decrease [3] 16.4% | GLP1 secretion stimulation [4] -0.2% | inhibition of viability [5] -8.8% | viability decrease (inhibition) [6] -11.7% | viability decrease (inhibition) [7] 7.2% | inhibition [8] 8.55% | red/green cell ratio (normalised) [9] 0.97 | outcome [10] | outcome [11] | outcome [14]

CCn1cc(C(=O)O)c(=O)c2cc(F)c(N3CCNC(C)C3)c(F)c21 (centres undefined)
1.03 and 1.1: normalised cell number [9, 15]
inactive: insulin secretion stimulation [1] 1.7% | viability decrease [2] 15.3% | tube area decrease [3] -13.3% | GLP1 secretion stimulation [4] -0.4% | inhibition of viability [5] 0.55% | viability decrease (inhibition) [6] -10.7% | viability decrease (inhibition) [7] -20.1% | inhibition [8] -3.66% | red/green cell ratio (normalised) [9] 1.03 and 0.91 | outcome [11] | outcome [12] | outcome [14]
1.07 and 1: normalised cell number [9, 16]

COc1ccc(C(=O)CC(=O)c2ccc(C(C)(C)C)cc2)cc1
inactive: insulin secretion stimulation [1] 1.3% | viability decrease [2] -88.8% | tube area decrease [3] -15.2% | GLP1 secretion stimulation [4] -3.2% | inhibition of viability [5] 15.8% | viability decrease (inhibition) [6] 18.1% | viability decrease (inhibition) [7] 16.6% | inhibition [8] -0.365% | red/green cell ratio (normalised) [9] 1.31
active: AC50 [11] 3.72 µM | AC50 [12] 5.26 µM
1.18: normalised cell number [9, 16]
0.9: normalised cell number [9, 15]

CCOC(=O)[C@H](CCc1ccccc1)N[C@@H](C)C(=O)N1CCC[C@H]1C(=O)O
inactive: insulin secretion stimulation [1] 0.7% | viability decrease [2] 1.3% | tube area decrease [3] -1.3% | GLP1 secretion stimulation [4] 19.8% | inhibition of viability [5] -3.77% | viability decrease (inhibition) [6] 12.5% | viability decrease (inhibition) [7] 3.4% | inhibition [8] -2.48% | red/green cell ratio (normalised) [9] 0.88 | outcome [10] | outcome [11] | outcome [12] | outcome [14]
0.99: normalised cell number [9, 16]
1.12: normalised cell number [9, 15]

Cc1nnc(NS(=O)(=O)c2ccc(N)cc2)s1
1.33: normalised cell number [9, 16]
inactive: insulin secretion stimulation [1] -2.4% | viability decrease [2] 6.15% | tube area decrease [3] 19.3% | GLP1 secretion stimulation [4] 2.8% | inhibition of viability [5] 0.2% | viability decrease (inhibition) [7] 3.2% | inhibition [8] -8.84% | red/green cell ratio (normalised) [9] 1.39 | outcome [14]
0.96: normalised cell number [9, 15]
active: viability decrease (inhibition) [6] 86.3% | AC50 [10] 20.9 µM | AC50 [11] 1.32 µM
